Screen size: about 320,000 compounds; about 22,000 (6.9%) were called active. Not shown: some 27% with an inconclusive outcome. Only a selection was taken, and actives are over-represented in it overall. Values without a mark were called inactive. Calls come from the whole dose curve; as a rule, active = well fitted inhibition curve with a large enough effect; inconclusive = small, poorly fitted or top-dose-only effect, or another doubt; inactive = no such curve, though single readings can be large or run the other way.
Test: Primary qHTS for delayed death inhibitors of the malarial parasite plastid, 96 hour incubation
Conditions: P. falciparum luciferase reporter growth; series mostly up to 28.7 µM; activity change, negative = inhibition: at the top concentration
Summary of the method: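 Plates of compound plus infected erythrocytes (2% hematocrit, 0.05% parasitemia final) incubate 96 hours, 37 C, 5% CO2. Detection reagent added; reduced luminescence from the parasites' luciferase reporter flags inhibition.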
% is set by controls: 0 for no effect and ±100 for the full control effect; potency is the fitted concentration of half-maximal effect.

| SMILES | activity change, negative = inhibition | Potency |
| --- | --- | --- |
| Cc1cc(C(=O)NCCc2ccc(Cl)cc2)n(-c2ccccc2)n1 | 2.42% | – |
| O=C(CN1CCN(S(=O)(=O)c2ccc(Cl)s2)CC1)N1CCCCC1 | -16.4% | – |
| CCOc1ccc(NS(=O)(=O)c2ccc(Cl)c(C(=O)N(C)Cc3cccnc3)c2)cc1 | -18.3% | – |
| O=C(Nc1ccc(C(=O)NCc2ccccc2Cl)cc1)C1=CSCCO1 | -3.26% | – |
| COCCNC(=S)N(CCc1c(C)[nH]c2ccc(C)cc12)Cc1cccnc1 | – | 1.65 µM (active) |
| Cc1cccc(N2CCN(C(=O)COCc3cc(-c4ccc5c(c4)OCO5)on3)CC2)c1C | 63.5% | – |
| Cc1ccc(OCC(=O)N2CCN(C(=O)c3cccnc3)CC2)cc1 | 477% | – |
| O=C(COc1ccc(Cl)cc1)Nc1ccc2oc(=O)ccc2c1 | 77.3% | – |
| C=CCNC(=O)c1ccc2c3n(nc2c1)-c1ccc(C)cc1CO3 | 64.3% | – |
| COC(=O)c1sc(N)c(C(=O)OC)c1COC(=O)CNS(=O)(=O)c1ccc(C)cc1 | 7.76% | – |
| O=C(CN1CCCCCC1)Nc1ccc(Br)cc1Br | 55.1% | – |
| O=C(CSc1nccc(=O)[nH]1)Nc1ccc(N2CCOCC2)c(Cl)c1 | -26.5% | – |
| CCN(C(=O)COC(=O)c1sccc1C)c1c(N)n(Cc2ccccc2)c(=O)[nH]c1=O | -27.9% | – |
| COc1ccc(S(=O)(=O)N2CCOC23CCN(S(=O)(=O)c2ccc([N+](=O)[O-])cc2)CC3)cc1 | – | 11.7 µM (active) |
| COc1ccc(CNC(=O)CCN2C(=O)c3ccccc3C2=O)cc1 | -6.81% | – |
| CN1C(=O)c2ccc(C(=O)Nc3ccc(Br)cn3)cc2C1=O | -14% | – |
| Cc1cc(C)cc(C(=O)NCCN2CCOCC2)c1 | 1.87% | – |
| O=C(CN1CCCCCC1)Nc1ccc(Br)cc1[N+](=O)[O-] | 69.6% | – |
| O=C(c1ccc(NS(=O)(=O)c2ccc3[nH]c(=O)[nH]c3c2)cc1)N1CCCCC1 | -10.3% | – |
| COc1ccccc1CNC(=O)C1CCN(C(=O)[C@@H]2Cc3ccccc3CN2)CC1 | 18.3% | – |
| O=C(CN1C(=O)COc2ccccc21)Nc1ccc(F)cc1 | – | 1.47 µM (active) |
| CCOC(=O)CCNC(=O)N1CCCC(C(=O)c2ccccc2SC)C1 (configuration not stated) | -6.64% | – |
| COc1ccc(NC(=O)Nc2ccc3nsnc3c2)cc1 | 57.4% | – |
| COc1cnc(-c2ccccn2)nc1Oc1ccc(C(C)(C)C)cc1 | – | 0.329 µM (active) |
| Cc1nc2cc(NC(=O)Nc3cccc(F)c3)ccc2n1C | -38.2% | – |
| CNC(=O)c1sc(NCc2ccccc2OC)nc1C | 8.94% | – |

| SMILES | activity change, negative = inhibition | Potency |
| --- | --- | --- |
| O=C(O)c1ccc(NS(=O)(=O)c2ccc3c(c2)C(=O)c2cc(S(=O)(=O)Nc4ccc(C(=O)O)cc4)ccc2-3)cc1 | – | 0.329 µM (active) |
| COc1ccc(CN(Cc2ccc(OC)cc2)C(=O)c2cccs2)cc1 | -6.73% | – |
| O=C(N/N=C/c1cccc(OC(=O)c2ccc([N+](=O)[O-])cc2)c1)c1cccnc1 | 10.1% | – |
| COc1cccc(OCc2cc(/C=N/NC(=O)c3nc(Cl)c(Cl)c(N)c3Cl)ccc2OC)c1 | – | 13.1 µM (active) |
| O=C(NCCCN1CCOCC1)c1cc(-c2cccc(O)c2)on1 | -0.648% | – |
| CN(C)S(=O)(=O)c1cccc(C(=O)Nc2cccnc2)c1 | – | 3.29 µM (active) |
| COC(=O)c1ccc(CNC(=O)C2CCC(=O)N(Cc3cccc(F)c3)C2)cc1 (configuration not stated) | 26% | – |
| O=C1CC(NNc2ccccc2)C(=O)N1c1cccc(Cl)c1 (configuration not stated) | 0% | – |
| CCOc1ccc(C(=O)Nc2ccc(CN3CCOCC3)cc2)cc1Cl | 232% | – |
| COc1ccc(NC(=O)N2CCC(Cc3ccccc3)CC2)cc1 | 151% | – |
| O=C(Nc1ccc2ccccc2c1)Nc1ccc2snnc2c1 | – | 4.65 µM (active) |
| CCOc1ccc(C(=O)Nc2c3c(nn2-c2ccccc2)CS(=O)(=O)C3)cc1 | -17.2% | – |
| COc1ccccc1Oc1nc(-c2cccnc2)nc2ccccc12 | -24.1% | – |
| Cc1ccc(N(C)C(=O)Oc2cccc3ccc(C)nc23)cc1 | – | 0.104 µM (active) |
| CS(=O)(=O)N1CCN(C(=O)c2cc3ccccc3oc2=O)CC1 | -19.7% | – |
| CN1CCN(CCNC(=O)Nc2ccccc2[N+](=O)[O-])CC1 | – | 8.28 µM (active) |
| CCOc1ccc(N(C)Cc2cc(=O)oc3ccc(OC)cc23)cc1 | -27.9% | – |
| N/C(=N\OC(=O)COc1ccc([N+](=O)[O-])cc1)c1ccc(Br)cc1 | 16.2% | – |
| COC(=O)C1=C(c2ccc(F)cc2F)C[C@@H]2CC[C@H]1N2C(=O)NC1CC1 | 39.5% | – |
| COc1ccc(OC)c(S(=O)(=O)N(C)CC(=O)N2CCN(c3ccccc3)CC2)c1 | 3.74% | – |
| COc1ccccc1CNS(=O)(=O)c1cc2c3c(c1)CCC(=O)N3CCC2 | -19.2% | – |
| COc1ccc(OC)c(/C=N/NC(=O)c2ccc[n+](CC(=O)c3ccccc3)c2)c1 | 13.8% | – |
| CCCS(=O)(=O)Nc1ccc(-c2cn3c(n2)SCC3)cc1 | 60.1% | – |
| CN(C)c1ccc(/C=C2\CC3C4CC=C5CC(O)CCC5(C)C4CCC3(C)C2=O)cc1 (configuration not stated) | – | 2.33 µM (active) |
| O=C(CSc1nc2ccccc2o1)N/N=C/c1ccccc1C(=O)O | 195% | – |
| CCOc1ccc(C(=O)CCN2CCOCC2)cc1 | -16.3% | – |

Source: PubChem BioAssay AID504834 (National Center for Advancing Translational Sciences (NCATS), 2011)
